Tg IFNy HTS – inhibitors of Toxoplasma gondii growth with IFN-gamma; activity change, negative = inhibition, % (no concentration beside the values); 3.8% of 69,000 active; AID 1259416; Toxoplasma gondii growth in IFN-gamma-treated host cells; active compounds read low; in the data active = activity change below about -70%, passing the limit was not always enough;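 note: host cells are HeLa cells infected with Toxoplasma gondii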
Numbers without * were called inactive; ! = not confirmed by another sample. This is one part of a sample in which hits are shown more often than they occur.

SMILES	Tg IFNy HTS
CCCCCCSc1ncc(C#N)c(N)n1	-5
CCOC(=O)Nc1nc2ccccc2[nH]1	22
COc1ccc(Cn2ccc3ccc(C(=O)NO)cc32)cc1	0
CCc1ccc(NC(=O)N2C[C@@H]3C[C@H](C(=O)N4CCOCC4)[C@@H](C2)O3)cc1	2
CN(C)C(=O)c1ccc2c(c1)N(C)C(CC(=O)Nc1ccc(F)cc1O)CO2 (centres undefined)	-4
COc1cccc(-n2c(=O)c(C(=O)Nc3ccc(F)cc3C)c(O)c3cccnc32)c1	44
CCCCCCCC(=O)O	12
CC[C@@]1(O)C(=O)OCc2c1cc1n(c2=O)Cc2cc3c([N+](=O)[O-])cccc3nc2-1	-80*
O=C(C(c1ccc(Cl)cc1)N1CCOCC1)N1CCN(Cc2ccccn2)CC1 (centres undefined)	13
Cc1cc(C)c2c(c1)CC(C)(C)c1[nH]c(-c3ccc(Cl)cc3Cl)nc1-2	-71*
O=C(NCc1cccnc1)c1ccccc1C(=O)Nc1sc2ccccc2c1Cl	-94*
O=C(NC1CCCCC1)c1cc(C2CCCN(S(=O)(=O)c3ccccc3)C2)no1 (centres undefined)	-24
Cc1nnsc1CN(C)C(=O)CCc1c(C)nn(C)c1C	17
CCN1CC2(CC1=O)CN(C(=O)C(C)C)CCN(S(=O)(=O)C1CC1)C2 (centres undefined)	7
CCN(CC)CCn1c(=O)c(Cc2ccc(OC)cc2)nc2ccccc21	-2
Nc1ccnc(-c2ccc(CO)cc2)c1	-2
Cc1cccc(-c2nc(C)c(CCNC(=O)C(=O)Nc3cc(C)ccc3C)s2)c1	-12
CO[C@H]1CN(C)C(=O)c2cc(NC(=O)c3ccc(Oc4ccccc4)cc3)ccc2OC[C@H](C)NC[C@@H]1C	-92*
Cc1ccc(-c2nc(Cn3nnc(C(=O)NCc4ccco4)c3C)c(C)o2)cc1	0
CN(C)C1COC2(CCN(Cc3ccc4c(c3)OCO4)CC2)C1 (centres undefined)	-6
O=C(COC(=O)c1cc2ccccc2oc1=O)c1ccc(Cl)cc1Cl	4
C=C1/C(=C\C=C2/CCC[C@]3(C)[C@@H]([C@H](C)/C=C/C=C/C(O)(CC)CC)CC[C@@H]23)C[C@@H](O)C[C@@H]1O	11
CC(=O)c1ccccc1-c1ccc(C(=O)NCC2CCN(CC(C)C)C2)cn1 (centres undefined)	6
Cc1ccc(C(=O)CSc2ncnc3c(-c4ccc(Cl)cc4)nsc23)cc1	-85*
COc1c(C)cc(C(=O)C2CCCN(Cc3cc(=O)[nH]c(=O)[nH]3)C2)cc1C (centres undefined)	3
SMILES	Tg IFNy HTS
CCOc1ccc(NC(=O)Cn2c(C)cc(C)nc2=O)cc1	19
CC(=O)OC1C(=O)C2(C)C(O)CC3OCC3(OC(C)=O)C2C(OC(=O)c2ccccc2)C2(O)CC(OC(=O)C(O)C(NC(=O)c3ccccc3)c3ccccc3)C(C)=C1C2(C)C (centres undefined)	-88*
CCCc1ccc(-c2ccc(C(=O)N3CCCC(O)(CO)CC3)cc2)cc1 (centres undefined)	-4
Cc1nc(CC2CCN(c3nccc(CCC(F)(F)F)n3)CC2)no1	-22
COC(=O)Nc1nc2ccc(S(=O)c3ccccc3)cc2[nH]1 (centres undefined)	-75*!
CCN1CCC2(CC1)OC(=O)C(C)=C2C(=O)NCCCN1CCc2ccccc2C1	63
Cc1ccc2c(n1)N(CC1CC1)CCN(C(=O)c1ccoc1)C2	46
CC(C)CN1CC2(CCN(S(=O)(=O)C3CC3)CC2)COc2ccccc2S1(=O)=O	-10
Cc1cc(C)c(-c2nccn2Cc2cccnc2)cc1Cn1cncn1	1
Cc1cccc(CC(=O)N2CCC3(CC2)Nc2cccnc2NC3=NC2CCCC2)c1	133
COc1ccc(-c2nc3c(s2)CN(S(=O)(=O)c2cc(C)cc(C)c2)CC3)cc1	-116*
COc1cc(NC(=O)NCC(c2cccnc2)c2c[nH]c3ccccc23)cc(OC)c1OC (centres undefined)	249
COc1cccc(CNC(=O)c2cc3c(s2)CCN3C(=O)CN(C)C)c1	-6
CCN1C[C@@H]2C[C@H](C(=O)NCc3ccccc3)[C@@H](C1)O2	26
CCc1ccccc1NC(=O)CN1C(=O)CCc2cc(Br)ccc21	-42
COc1ccc(CNC(=O)Cn2ncc3c(N4CCCCC4)ncnc32)cc1	-102*
Cc1cnn(Cc2cccc(Cl)c2)c1NC(=O)C1=NNC(=O)CC1	20
CCN(CC)c1ncc2c(NCc3ccccc3)nc(SCc3ccccc3)nc2n1	-110*
CC(=O)NCC(=O)N1[C@@H]2CC[C@H]1c1ccc(Nc3ncc(C(F)(F)F)c(NC4CCC4)n3)cc12	-74*
Cc1nc(CC(=O)N2CCCC2c2nc(N(C)C)ncc2-c2ccc(Cl)cc2)cs1 (centres undefined)	-61
O=C(NCCc1csc(-c2ccccc2)n1)C1CCN(C(=O)c2ccc(F)c(F)c2)CC1	-24
Cc1ccc(CNC(=O)NCC(c2cccnc2)c2c[nH]c3ccccc23)cc1 (centres undefined)	18
O=C1Cc2c([nH]c3ccc(Br)cc23)-c2ncccc2N1	-7
Cc1c(C(=O)NCCCN2CC(C)CC(C)C2)oc2ccc3c(c12)C(O)CC1(CCCCC1)O3 (centres undefined)	-112*
O=C(c1ccc2ncnc(N3CCCC3)c2c1)N1CCCC1	-38
SMILES	Tg IFNy HTS
COc1ccc2[nH]cc(C3N4CC5(C)CN3CC(C)(C4)C5=O)c2c1 (centres undefined)	11
CCOc1ccc(-c2nc3c(s2)CN(S(=O)(=O)c2cccc(Cl)c2C)CC3)cc1	-65
Cc1ncc2c(n1)[C@]1(C)CCCN(C(=O)c3cn4c5c(cccc5c3=O)CC4)C1CC2 (some centres undefined)	0
N#Cc1cccc(OC[C@@H]2CO[C@@H]3CN(c4cnccn4)C[C@@H]23)c1	-66
CCOc1ccc(Nc2nc(-c3ccc(OC)cc3)nc3ccccc23)cc1	-43
CC(C)NC(=O)CN1C(=O)CCc2cc(S(=O)(=O)N3CCCCC3C)ccc21 (centres undefined)	36
